Measured values: PubChem BioAssay (Tox21)
A number with no mark means an inactive call. Results filed as inconclusive are left out. A call without a number means that no potency is given here. Active and inactive are the calls of the source. Unless noted, the call rests on the fitted dose curve; in most records, active means well fitted curve in the direction sought with a large enough effect in the repeat runs; inconclusive means weak or mixed curves; inactive means no such curve, though single readings can be large; an effect the other way counts as inactive or inconclusive.

Columns and labels:
[1] = qHTS assay to identify small molecule antagonists of the estrogen related receptor (ERR) signaling pathway from Tox21 library - cell viability counter screen (AID 1224834); further: nearly all actives have a fitted effect of over 30% in size
Outline: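 ERR cells, 2,000/well; 6 h settle at 37 C/5% CO2; pin-tool compound transfer in DMSO; 17.5 h at 37 C; CellTiter-Fluor, 30 min; fluorescence intensity.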

[2] = biological target: Luciferin 4-monooxygenase (Photinus pyralis) (UniProt P08659); test: qHTS assay to identify small molecule inhibitors of firefly luciferase (AID 1224835); further: nearly all actives have a fitted effect of over 25% in size; further: potency means the concentration at half of the fitted maximal effect
Outline: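 Inhibition of purified Photinus luciferase is measured by luminescence. Substrate levels (D-luciferin, ATP) sit at their KM values. Each compound is tested in a concentration series.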

[3] = qHTS assay to identify small molecule agonists of the constitutive androstane receptor (CAR) signaling pathway - cell viability counter screen (AID 1224836); further: series mostly up to about 92 µM; nearly all actives have a fitted effect of over 45% in size
Outline: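 Cell viability multiplexed with the CAR agonist screen: CellTiter-Fluor fluorescence after 23 hr at 37 C. HepG2-CYP2B6-hCAR cells got compounds at 15 concentrations with PK11195 at 0.75 uM final.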

[4] = biological target: Nuclear receptor subfamily 1 group I member 3 (Homo sapiens) (UniProt Q14994); test: qHTS assay to identify small molecule antagonists of the constitutive androstane receptor (CAR) signaling pathway (AID 1224838);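 further: HepG2 cells stably expressing hCAR with CYP2B6 luciferase reporter stimulated by CITCO; nearly all actives have a fitted effect of over 40% in size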
Outline: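 Antagonist mode used CITCO at a final 50 nM to activate CAR in human hepatoma HepG2 cells carrying stable hCAR and a 2.2 kb CYP2B6 promoter-luciferase construct. Compounds were tested at 15 concentrations over 24 h, with luminescence as the end point.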

[5] = qHTS assay to identify small molecule antagonists of the estrogen related receptor signaling pathway with the pleiotropic PPARgamma coactivator (PGC) from Tox21 10K library - cell viability counter screen (AID 1224840; active means well fitted cell-killing curve with a large enough effect in the repeat runs, not every such curve was filed as active; further: nearly all actives have a fitted effect of over 40% in size)
Outline: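 Multiplexed viability counter screen in the PGC/ERR cell line: cells treated with DMSO-dissolved compounds for 17.5 hours at 37 C, then viability measured as CellTiter-Fluor fluorescence.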

[6] = qHTS assay to identify small molecule antagonists of the estrogen related receptor signaling pathway with the pleiotropic PPARgamma coactivator (PGC) from Tox21 10K library (AID 1224841; call rule not given here; further: series mostly up to about 92 µM; actives are mostly falling curves and most rising ones were filed inactive; nearly all actives have a fitted effect of over 50% in size)
Outline: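 Steps: plate 2,000 PGC/ERR cells per well; incubate 6 h at 37 C with 5% CO2; transfer compounds from DMSO stocks by pin tool; incubate 18 h at 37 C; add One-Glo; measure luminescence 30 min later.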

[7] = qHTS assay to identify small molecule agonists of the estrogen related receptor signaling pathway with the pleiotropic PPARgamma coactivator (PGC) from Tox21 10K library (AID 1224842); further: nearly all actives have a fitted effect of over 15% in size
Outline: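 Luminescence from One-Glo (30 min, room temperature) measured after PGC/ERR cells had 18 h at 37 C with pinned compound (23 nL in DMSO). Cells had been seeded at 2,000 per well and pre-incubated 6 h.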

[8] = biological target: Thyrotropin receptor (Homo sapiens) (UniProt P16473); test: qHTS assay to identify small molecule agonists of the thyroid stimulating hormone receptor (TSHR) signaling pathway (AID 1224843; calls by dose curve; further: nearly all actives have a fitted effect of over 45% in size; further: potency means the concentration at half of the fitted maximal effect)
Outline: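 A cell-based cAMP HTRF format was run in TSHR-transfected HEK293 cells, 800 per well. Treatment: 30 min, room temperature. Detection: 1 h with labelled cAMP and anti-cAMP cryptate. Concentration-response over 15 points, three replicates.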

[9] = qHTS assay to identify small molecule agonists of the hypoxia (HIF-1) signaling pathway - cell viability counter screen (AID 1224844; calls by dose curve; further: nearly all actives have a fitted effect of over 50% in size)
Outline: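 Cytotoxicity was measured in parallel with the HRE-driven beta-lactamase readout: after 17 hrs of compound exposure at 37C, HRE-bla ME-180 cells received CellTiter-Glo and luminescence was recorded 30 min later.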

[10] = qHTS assay to identify small molecule agonists of H2AX (AID 1224845; active means well fitted activation curve with a large enough effect in the signal ratio in the repeat runs, not every such curve was filed as active; the % refers to the signal ratio)
Outline: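 Phospho-H2AX Ser139 measured by HTRF (ex 320 nm; em 665 and 620 nm) after 24 hr antibody incubation. Compounds, 15 concentrations, 0.76% DMSO, were applied to CHO-K1 cells for 3hr at 37C before lysis.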

[11] = qHTS assay to identify small molecule agonists of the hypoxia (HIF-1) signaling pathway (AID 1224846; active means well fitted activation curve with a large enough effect in the signal ratio in the repeat runs, not every such curve was filed as active; the % refers to the signal ratio)
Outline: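 Compounds from the Tox21 10K library, dissolved in DMSO, are tested for induction of a hypoxia response element–controlled beta-lactamase reporter in ME-180 cells. Exposure lasts 17 hrs at 37C after a 5 hr settling period, followed by CCF4-AM FRET substrate.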

[12] = qHTS assay to identify small molecule antagonists of the estrogen related receptor (ERR) signaling pathway from Tox21 library (AID 1224848); further: nearly all actives have a fitted effect of over 50% in size
Outline: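 ERR cell line, 2,000 cells/well. 6 h settle, then compound (DMSO) added; 18 h at 37 C; ONE-Glo luminescence after 30 min RT.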

[13] = qHTS RealTime-Glo MT Cell Viability Assay in HepG2 cells - 24 hour (AID 1224867); further: nearly all actives have a fitted effect of over 50% in size
Outline: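 HepG2 suspension premixed with RealTime-Glo reagents is plated at 600 cells per well and left 5 h at 37 C/5% CO2. Compounds in DMSO then go in, and bioluminescence reflecting viable cell number is recorded over 40 h.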

[14] = qHTS RealTime-Glo MT Cell Viability Assay in HEK293 cells - 32 hour (AID 1224868)
Outline: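 Reads taken at 0, 8, 16, 24, 32 and 40 h from the same wells. HEK293 cells (600/well) carried RealTime-Glo reagents from seeding, with compound added after a 5 h settle at 37 C.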

[15] = A CellTox Green Cytotoxicity Assay to monitor cytotoxicity in HEK293 cells - 0 hour (AID 1224869); further: nearly all actives have a fitted effect of over 50% in size
Outline: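 Cells (HEK293, 600/well) and dye reagent are dispensed together. After 5 h at 37 C, 23 nL compound is pinned in. Plates stay at 37 C for 40 h with fluorescence read at 0h, 8h, 16h, 24h, 32h and 40h.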

[16] = biological target: Nuclear receptor subfamily 1 group I member 3 (Homo sapiens) (UniProt Q14994); test: qHTS assay to identify small molecule agonists of the constitutive androstane receptor (CAR) signaling pathway (AID 1224839); further: nearly all actives have a fitted effect of over 15% in size; further: potency means the concentration at half of the fitted maximal effect; on activation: series mostly up to about 92 µM
Outline: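 Luminescent ONE-Glo read-out after 24 hr, 37 C exposure of double-stable HepG2-CYP2B6-hCAR reporter cells to a 15-point compound series, in the presence of 0.75 uM PK11195 (final).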

[17] = qHTS assay to identify small molecule agonists of H2AX - cell viability counter screen (AID 1224847; calls by dose curve;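 further: wild-type CHO-K1 cells; top concentration of the series differs between compounds; nearly all actives have a fitted effect of over 30% in size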)
Outline: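 Counter-screen for viability: CellTiter-Glo ATP luminescence read after 3 h compound treatment (15-point titration, 0.76% DMSO final) of CHO-K1 cells at 37C, with 30 min room-temperature reagent incubation.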

[18] = qHTS assay to identify small molecule antagonists of the constitutive androstane receptor (CAR) signaling pathway - cell viability counter screen (AID 1224837); further: series mostly up to about 92 µM; nearly all actives have a fitted effect of over 45% in size
Outline: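 Viability was measured with CellTiter-Fluor in a HepG2 line carrying stably transfected hCAR and a CYP2B6-2.2kb construct. Cells were exposed for 23 hr at 37 C to 15 compound concentrations with 50 nM CITCO as agonist.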

Thyrotropin receptor (Homo sapiens), sequence (P16473 whole entry, looked up): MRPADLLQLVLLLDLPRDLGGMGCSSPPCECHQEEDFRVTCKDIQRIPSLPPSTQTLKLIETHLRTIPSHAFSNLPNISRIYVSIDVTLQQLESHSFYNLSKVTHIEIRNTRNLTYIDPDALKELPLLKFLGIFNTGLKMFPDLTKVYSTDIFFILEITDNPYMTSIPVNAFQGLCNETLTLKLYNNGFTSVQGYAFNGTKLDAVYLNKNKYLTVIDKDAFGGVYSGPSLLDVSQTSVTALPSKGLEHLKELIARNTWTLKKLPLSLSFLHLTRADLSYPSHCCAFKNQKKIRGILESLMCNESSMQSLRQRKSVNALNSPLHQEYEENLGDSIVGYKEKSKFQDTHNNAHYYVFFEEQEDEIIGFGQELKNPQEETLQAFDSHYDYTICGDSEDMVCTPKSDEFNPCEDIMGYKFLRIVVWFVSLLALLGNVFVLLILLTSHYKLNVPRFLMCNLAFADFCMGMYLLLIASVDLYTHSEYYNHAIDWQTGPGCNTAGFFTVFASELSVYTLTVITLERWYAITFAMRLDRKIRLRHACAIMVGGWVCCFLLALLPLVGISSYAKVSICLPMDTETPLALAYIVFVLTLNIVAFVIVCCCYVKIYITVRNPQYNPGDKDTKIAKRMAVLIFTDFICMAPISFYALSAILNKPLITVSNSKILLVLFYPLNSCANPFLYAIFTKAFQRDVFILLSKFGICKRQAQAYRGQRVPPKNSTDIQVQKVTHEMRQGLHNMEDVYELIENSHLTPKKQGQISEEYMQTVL
Nuclear receptor subfamily 1 group I member 3 (Homo sapiens), sequence (Q14994 whole entry, looked up): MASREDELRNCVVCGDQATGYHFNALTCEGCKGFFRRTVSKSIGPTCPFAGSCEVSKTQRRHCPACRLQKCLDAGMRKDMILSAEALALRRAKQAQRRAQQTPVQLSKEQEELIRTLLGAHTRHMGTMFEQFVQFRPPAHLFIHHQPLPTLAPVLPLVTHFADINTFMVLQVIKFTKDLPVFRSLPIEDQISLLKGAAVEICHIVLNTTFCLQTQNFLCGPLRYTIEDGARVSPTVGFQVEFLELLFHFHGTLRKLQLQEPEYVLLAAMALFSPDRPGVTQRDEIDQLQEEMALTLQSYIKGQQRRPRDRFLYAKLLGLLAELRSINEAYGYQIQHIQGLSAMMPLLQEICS
Luciferin 4-monooxygenase (Photinus pyralis), sequence (P08659 whole entry, looked up): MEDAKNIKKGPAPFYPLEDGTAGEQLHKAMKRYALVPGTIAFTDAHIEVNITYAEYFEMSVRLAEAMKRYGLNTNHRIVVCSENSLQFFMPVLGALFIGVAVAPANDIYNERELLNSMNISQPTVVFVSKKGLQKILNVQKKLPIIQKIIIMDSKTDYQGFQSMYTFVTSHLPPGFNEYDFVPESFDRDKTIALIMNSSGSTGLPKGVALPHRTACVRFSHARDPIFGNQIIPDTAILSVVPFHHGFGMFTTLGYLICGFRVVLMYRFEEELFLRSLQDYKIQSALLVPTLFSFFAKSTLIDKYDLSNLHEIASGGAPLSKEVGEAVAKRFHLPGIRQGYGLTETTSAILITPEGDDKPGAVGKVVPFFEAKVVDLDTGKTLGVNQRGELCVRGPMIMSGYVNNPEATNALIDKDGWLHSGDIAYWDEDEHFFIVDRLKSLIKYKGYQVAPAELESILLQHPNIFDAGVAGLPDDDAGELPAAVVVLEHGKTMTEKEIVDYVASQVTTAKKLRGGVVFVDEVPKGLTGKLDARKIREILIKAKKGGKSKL

SMILES	Potency [1]	Potency [2]	Potency [3]	Potency [4]	Potency [5]	Potency [6]	Potency [7]	Potency [8]	Potency [9]	Potency [10]	outcome [11]	Potency [12]	outcome [13]	Potency [14]	Potency [15]	Potency [16]	Potency [17]	Potency [18]
CC(C)Oc1ccccc1O	inactive	inactive	inactive	inactive	inactive	inactive	inactive	inactive	inactive	inactive	inactive	inactive	inactive	inactive	inactive	–	–	–
CC(=O)c1ccc(Cl)c(Cl)c1Cl	inactive	inactive	inactive	inactive	inactive	–	–	inactive	inactive	inactive	inactive	–	inactive	–	inactive	inactive	inactive	–
COc1ccc(CN(CCN(C)C)c2ncccn2)cc1	inactive	inactive	inactive	–	inactive	–	–	inactive	inactive	inactive	inactive	–	inactive	inactive	inactive	–	inactive	inactive
CCCCCCCCS	inactive	inactive	inactive	–	inactive	–	–	–	inactive	inactive	–	–	inactive	–	inactive	–	inactive	inactive
O=C(Cl)c1cc(Cl)cc(Cl)c1	inactive	inactive	inactive	inactive	inactive	–	–	inactive	inactive	inactive	–	–	inactive	–	inactive	inactive	inactive	–
CCOC(C)OCC	inactive	inactive	inactive	–	inactive	–	–	–	inactive	inactive	inactive	–	inactive	inactive	–	–	inactive	inactive
OCCCO	inactive	inactive	inactive	–	inactive	–	–	inactive	inactive	inactive	inactive	–	inactive	inactive	inactive	–	–	inactive
Cc1c(Cl)cccc1[N+](=O)[O-]	inactive	inactive	inactive	–	inactive	–	–	–	inactive	inactive	inactive	–	inactive	inactive	inactive	–	inactive	inactive
c1ccc(CN(Cc2ccccc2)Cc2ccccc2)cc1	inactive	inactive	inactive	inactive	inactive	–	–	17.2 µM (active)	inactive	inactive	inactive	–	inactive	inactive	inactive	inactive	–	–
c1ccc(CCNc2nc(-c3ccccc3)cs2)cc1	inactive	3.47 µM (active)	inactive	inactive	inactive	–	–	inactive	inactive	inactive	inactive	–	inactive	–	–	7.5 µM (active)	–	–
